Experimental data reported in PubChem BioAssay AID1159580 (chemical genetic matrix, 2015).
The campaign covered roughly 5,500 compounds. About 2,000 (36%) were called active. Roughly 18% stayed inconclusive and do not appear here. Cut-off read from the data, not from the text of the source: active = normalized growth mostly below about 0.91 (no sharp cut-off); inconclusive = no clear call, values can overlap the other calls; inactive = mostly above about 0.92. The list shows a part of the results.

Experiment: chemical genetic growth profiling, strain panel (AID 1159580);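 note: tested at 20 µM; growth read once vehicle control cultures reached saturation at 30 °C; 1 = growth at the plate median or of vehicle wells; lower values mean less growth of the strain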
Conditions: growth OD

Measured: normalized growth

Oc1cccc(O)c1
inactive: S. cerevisiae deletion strains, locus YJR066W, strain TOR1, active compounds read low 0.971 | S. cerevisiae deletion strains, locus YJR075W, strain HOC1, active compounds read low 1.01 | S. cerevisiae deletion strains, locus YKL009W, strain mrt4, active compounds read low 0.98 | S. cerevisiae deletion strains, locus YKL068W, active compounds read low 0.997 | S. cerevisiae deletion strains, locus YKL085W, strain MDH1 (second series), active compounds read low 0.994 | S. cerevisiae deletion strains, locus YKL085W, strain MDH1, active compounds read low 0.994 | S. cerevisiae deletion strains, locus YKL160W, strain elf1, active compounds read low 1.02 | S. cerevisiae deletion strains, locus YKL190W, strain CNB1, active compounds read low 1.01 | S. cerevisiae deletion strains, locus YKR001C, strain vps1, active compounds read low 0.98 | S. cerevisiae deletion strains, locus YKR026C, strain gcn3, active compounds read low 0.967 | S. cerevisiae deletion strains, locus YKR091W, strain srl3, active compounds read low 0.979 | S. cerevisiae deletion strains, locus YLL001W, strain dnm1, active compounds read low 0.993 | S. cerevisiae deletion strains, locus YLL026W, active compounds read low 1.01 | S. cerevisiae deletion strains, locus YLL041C, strain sdh2, active compounds read low 0.979 | S. cerevisiae deletion strains, locus YLR027C, strain aat2, active compounds read low 0.992 | S. cerevisiae deletion strains, locus YLR039C, strain RIC1, active compounds read low 1.01 | S. cerevisiae deletion strains, locus YLR058C, strain SHM2, active compounds read low 1.01 | S. cerevisiae deletion strains, locus YLR102C, strain apc9, active compounds read low 0.993 | S. cerevisiae deletion strains, locus YLR113W, strain HOG1, active compounds read low 1.01 | S. cerevisiae deletion strains, locus YLR221C, strain rsa3, active compounds read low 0.962 | S. cerevisiae deletion strains, locus YLR258W, strain gsy2, active compounds read low 0.956 | S. cerevisiae deletion strains, locus YLR262C, strain YPT6 (second series), active compounds read low 1 | S. cerevisiae deletion strains, locus YLR262C, strain YPT6, active compounds read low 1.02 | S. cerevisiae deletion strains, locus YLR268W, strain sec22, active compounds read low 0.974 | S. cerevisiae deletion strains, locus YLR320W, strain mms22, active compounds read low 0.944 | S. cerevisiae deletion strains, locus YLR330W, strain CHS5, active compounds read low 1.01 | S. cerevisiae deletion strains, locus YLR342W, strain FKS1 (second series), active compounds read low 0.995 | S. cerevisiae deletion strains, locus YLR342W, strain FKS1, active compounds read low 1 | S. cerevisiae deletion strains, locus YLR357W, strain rsc2, active compounds read low 0.977 | S. cerevisiae deletion strains, locus YLR370C, strain arc18, active compounds read low 0.992 | S. cerevisiae deletion strains, locus YLR371W, strain rom2, active compounds read low 0.992 | S. cerevisiae deletion strains, locus YLR384C, strain iki3, active compounds read low 0.997 | S. cerevisiae deletion strains, locus YLR418C, strain cdc73, active compounds read low 0.961 | S. cerevisiae deletion strains, locus YML016C, strain PPZ1, active compounds read low 1 | S. cerevisiae deletion strains, locus YML032C, strain rad52, active compounds read low 0.983 | S. cerevisiae deletion strains, locus YML120C, strain ndi1, active compounds read low 0.986 | S. cerevisiae deletion strains, locus YML124C, strain tub3, active compounds read low 0.991 | S. cerevisiae deletion strains, locus YMR058W, strain fet3, active compounds read low 0.972 | S. cerevisiae deletion strains, locus YMR078C, strain ctf18, active compounds read low 0.989 | S. cerevisiae deletion strains, locus YMR125W, strain sto1, active compounds read low 0.932 | S. cerevisiae deletion strains, locus YMR129W, active compounds read low 0.974 | S. cerevisiae deletion strains, locus YMR205C, strain PFK2, active compounds read low 0.991 | S. cerevisiae deletion strains, locus YMR223W, strain ubp8, active compounds read low 0.991 | S. cerevisiae deletion strains, locus YMR231W, strain pep5, active compounds read low 0.985 | S. cerevisiae deletion strains, locus YMR263W, strain SAP30, active compounds read low 1.01 | S. cerevisiae deletion strains, locus YMR307W, strain GAS1, active compounds read low 0.989 | S. cerevisiae deletion strains, locus YNL067W, strain RPL9B, active compounds read low 1.02 | S. cerevisiae deletion strains, locus YNL071W, strain lat1, active compounds read low 0.969 | S. cerevisiae deletion strains, locus YNL183C, strain NPR1, active compounds read low 0.951 | S. cerevisiae deletion strains, locus YNL209W, strain ssb2, active compounds read low 0.973 | S. cerevisiae deletion strains, locus YNL233W, strain BNI4, active compounds read low 1.01 | S. cerevisiae deletion strains, locus YNL248C, strain rpa49, active compounds read low 0.957 | S. cerevisiae deletion strains, locus YNL250W, strain rad50, active compounds read low 0.985 | S. cerevisiae deletion strains, locus YNL271C, strain bni1, active compounds read low 0.991 | S. cerevisiae deletion strains, locus YNL298W, strain CLA4, active compounds read low 0.978 | S. cerevisiae deletion strains, locus YNL307C, strain MCK1, active compounds read low 0.988 | S. cerevisiae deletion strains, locus YNL322C, strain KRE1 (second series), active compounds read low 0.967 | S. cerevisiae deletion strains, locus YNR049C, strain mso1, active compounds read low 0.971 | S. cerevisiae deletion strains, locus YNR052C, strain pop2, active compounds read low 0.99 | S. cerevisiae deletion strains, locus YOL006C, strain TOP1, active compounds read low 1.03 | S. cerevisiae deletion strains, locus YOL012C, strain htz1 0.68 | S. cerevisiae deletion strains, locus YOL147C, strain pex11, active compounds read low 0.995 | S. cerevisiae deletion strains, locus YOR001W, strain rrp6, active compounds read low 1.01 | S. cerevisiae deletion strains, locus YOR061W, strain CKA2, active compounds read low 1.01 | S. cerevisiae deletion strains, locus YOR069W, strain VPS5, active compounds read low 1 | S. cerevisiae deletion strains, locus YOR070C, strain gyp1, active compounds read low 0.979 | S. cerevisiae deletion strains, locus YOR080W, strain dia2, active compounds read low 0.987 | S. cerevisiae deletion strains, locus YOR083W, strain WHI5, active compounds read low 0.986 | S. cerevisiae deletion strains, locus YOR106W, strain vam3, active compounds read low 0.983 | S. cerevisiae deletion strains, locus YOR136W, strain idh2, active compounds read low 0.988 | S. cerevisiae deletion strains, locus YOR144C, strain elg1, active compounds read low 0.98 | S. cerevisiae deletion strains, locus YOR184W, strain ser1, active compounds read low 0.977 | S. cerevisiae deletion strains, locus YOR231W, strain MKK1, active compounds read low 1.02 | S. cerevisiae deletion strains, locus YOR265W, strain rbl2, active compounds read low 0.987 | S. cerevisiae deletion strains, locus YOR270C, strain vph1, active compounds read low 0.969 | S. cerevisiae deletion strains, locus YOR290C, strain snf2, active compounds read low 0.922 | S. cerevisiae deletion strains, locus YOR316C, strain cot1, active compounds read low 0.995 | S. cerevisiae deletion strains, locus YPL051W, strain arl3, active compounds read low 1 | S. cerevisiae deletion strains, locus YPL055C, strain LGE1, active compounds read low 1.03 | S. cerevisiae deletion strains, locus YPL078C, strain atp4, active compounds read low 1 | S. cerevisiae deletion strains, locus YPL106C, strain sse1, active compounds read low 0.926 | S. cerevisiae deletion strains, locus YPL240C, strain hsp82, active compounds read low 0.995 | S. cerevisiae deletion strains, locus YPL241C, strain CIN2, active compounds read low 1.01 | S. cerevisiae deletion strains, locus YPL256C, strain CLN2, active compounds read low 1.06 | S. cerevisiae deletion strains, locus YPR119W, strain clb2, active compounds read low 0.959 | S. cerevisiae deletion strains, locus YPR141C, strain kar3, active compounds read low 0.988 | S. cerevisiae deletion strains, locus YPR163C, strain tif3, active compounds read low 0.993 | S. cerevisiae deletion strains, locus YPR167C, strain met16, active compounds read low 0.995 | S. cerevisiae deletion strains, strain wtn01, active compounds read low 0.979 | S. cerevisiae strains, strain wild type, active compounds read low 1
